The source of these data is PubChem BioAssay AID1851 (National Center for Advancing Translational Sciences (NCATS), 2009).

Several values for one entry are separate records, joined by “and”; a condition that tells them apart may be missing. Equal values may be shown once. In all, about 16,000 compounds went through this assay and about 5,700 (36%) were called active. Roughly 24% stayed inconclusive and do not appear here. Calls come from the whole dose curve; as a rule, active = well fitted curve in the direction sought with a large enough effect; inconclusive = small, poorly fitted or top-dose-only effect, or effect the other way; inactive = no such curve, though single readings can be large or run the other way. This is one part of the list.
% is set by controls: 0 for no effect and ±100 for the full control effect.

Sequence of Cytochrome P450 1A2 (Homo sapiens) (P05177 whole entry, looked up): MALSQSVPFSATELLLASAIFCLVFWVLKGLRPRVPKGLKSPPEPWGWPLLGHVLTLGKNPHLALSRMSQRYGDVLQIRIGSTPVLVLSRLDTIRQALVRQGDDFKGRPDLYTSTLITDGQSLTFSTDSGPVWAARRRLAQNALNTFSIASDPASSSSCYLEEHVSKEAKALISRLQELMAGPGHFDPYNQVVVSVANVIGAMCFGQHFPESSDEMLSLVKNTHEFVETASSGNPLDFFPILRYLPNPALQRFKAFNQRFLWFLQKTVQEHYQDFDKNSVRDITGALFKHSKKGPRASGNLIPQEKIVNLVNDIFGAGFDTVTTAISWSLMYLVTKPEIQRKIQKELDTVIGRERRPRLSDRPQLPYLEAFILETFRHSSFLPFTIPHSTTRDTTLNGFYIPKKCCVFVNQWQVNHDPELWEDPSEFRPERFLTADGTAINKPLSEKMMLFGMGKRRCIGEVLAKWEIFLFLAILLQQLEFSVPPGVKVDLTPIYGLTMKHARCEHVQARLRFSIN

This assay has as its target Cytochrome P450 1A2 (Homo sapiens) (UniProt P05177). Description: Cytochrome panel assay with activity outcomes. Particulars: recombinant CYP, pro-luciferin dealkylation, luminescence, p450-cyp1a2; series mostly up to 57.1 µM.
For `Cc1ccc(C(=O)Nc2ccc(C(=O)/C=C/c3cccs3)cc2)cc1`, the AC50 result is “inactive”.
Take `Cc1[nH]c2c(C)cccc2c1CCNC(=O)c1ccc2c(c1[N+](=O)[O-])C(=O)c1ccccc1C2=O`: the AC50 entry is “inactive”.
For the compound `NC/C=C\C(=O)O`, the AC50 entry was “inactive”.
Regarding `CC(=O)NCCc1c(Cc2ccccc2)[nH]c2ccccc12`, the AC50 was 12.6 µM (active).
Regarding `Cc1sc(NC(=O)c2ccc(OCC(C)C)cc2)c(C(N)=O)c1-c1ccc(Cl)cc1Cl`, the AC50 result is “inactive”.
Take `O=C1c2ccccc2C(=O)N1CC(=O)N1c2ccccc2CCc2ccccc21`: the AC50 result was “inactive”.
Regarding `COC(=O)N1CCC2(CCCN(Cc3ccccc3)C2)CC1`, the AC50 entry was “inactive”.
As to `CC(=O)Nc1ccc(S(=O)(=O)NCC2CCC(C(=O)NCCC(C)C)CC2)cc1` (configuration not stated), the AC50 entry was “inactive”.
As for `C[C@H](CCC(=O)NCC(=O)O)[C@H]1CC[C@H]2[C@H]3[C@@H](C[C@@H](O)[C@]12C)[C@]1(C)CC[C@H](O)C[C@@H]1C[C@@H]3O`, the AC50 entry is “inactive”.
`CN(C)CCCN1c2ccccc2Sc2ccc(C(F)(F)F)cc21`: the half-maximal activity concentration (AC50) is 1.58 µM (active) and 794 nM (active).
For `CN(Cc1ccco1)c1ccnc(-c2ccccc2C(F)(F)F)n1`, the AC50 was 2.51 µM (active).
As to `CC(C)(Oc1ccc(Cl)cc1)C(=O)Nc1ccncc1`, the concentration at half-maximal activity (AC50) is 20 µM (active).
For `Cn1c(SC2=CS(=O)(=O)c3ccccc32)nc2ccccc21`, the concentration at half-maximal activity (AC50) is 6.31 µM (active).
For the compound `NC(=S)Nc1cc2ccccc2c2ccccc12`, the AC50 is 0.0708 µM (active).
The same measure, in the same setting: the result for `COc1ccc(Sc2ccc(NC(=O)c3ccccc3Cl)cc2C#N)cc1` reads “inactive”.
Still for that read-out and setting: the result for `CN(c1ccc(C(=O)NC2CC3CCC2C3)cc1)S(C)(=O)=O` (configuration not stated) reads “inactive”.
Take `O=C(NCCN1CCCC1)C1(S(=O)(=O)c2ccc(Cl)cc2)CC1`: the AC50 entry is “inactive”.
For `CC1(C)CC(=O)C2=C(C1)N(Cc1ccccc1)C(=O)C2(O)C(F)(F)F` (configuration not stated), the AC50 entry is “inactive”.
Consider `Cn1c(=O)c2cc(S(=O)(=O)NCCC(=O)NCc3ccccc3Cl)ccc2n(C)c1=O`, for which the AC50 entry was “inactive”.
On to `CC(C)C[C@H](NC(=O)[C@@H]1O[C@H]1C(=O)O)C(=O)NCCCCN=C(N)N`, for which the AC50 result was “inactive”.
For `O=C(N/C(=C\c1cccs1)C(=O)N1CCCCCC1)c1ccccc1`, the AC50 result was “inactive”.
As to `COc1c(O)cc2c(c1O)[C@@H]1O[C@@H](CO)[C@@H](O)[C@@H](O)[C@@H]1OC2=O`, the AC50 entry is “inactive”.
For the compound `Cc1nc(NC(N)=S)sc1C(=O)Nc1ccccc1`, the half-maximal activity concentration (AC50) is 8.91 µM (active).
As to `CCCc1ncc(C[n+]2ccccc2C)c(N)n1`, the AC50 entry was “inactive”.
On to `Cc1cc(C)cc(-n2c(O)c(C=NC3CCS(=O)(=O)C3)c3ccccc3c2=O)c1` (configuration not stated), for which the AC50 entry is “inactive”.
Still for that read-out and setting: the result for `Cc1noc(C)c1-c1nc(NCc2cccs2)c2ccccc2n1` reads 0.2 µM (active).
On to `O=C1C(SCCO)=C(SCCO)C(=O)c2ccccc21`, for which the half-maximal activity concentration (AC50) was 0.631 µM (active).
For `CN[C@@H]1NC(=O)c2ccccc2N1Cc1ccc(F)cc1`, the activity, negative = inhibition was -7.56% [at 2.29 µM] (inactive).
With `CCCCN(CC)C(=O)Cc1ccccc1OC`, the AC50 is 14.1 µM (active).
As for `COc1ccc2c(c1)CCc1sc(NC(=O)c3ccc(C)cc3)nc1-2`, the AC50 was 4.47 µM (active).
Same read-out and setting: the result for `O=C(Nc1cccc2ccccc12)/C(=C/c1ccc([N+](=O)[O-])cc1)NC(=O)c1ccccc1` reads 3.16 µM (active).
Turning to `O=C(O)CCC(=O)N1CCC[C@H]1C(=O)O`, the AC50 result was “inactive”.
Still for that read-out and setting: the result for `Cc1noc(C)c1C(=O)N1CCC2(CC1)CN(C(=O)Nc1cccc(F)c1)C2` reads “inactive”; that for `CN(C)c1ncc2nc(-c3ccccc3)c(=O)n(C3CC3)c2n1`, 2.51 µM (active).
The same measure, in the same setting: the result for `CC(=O)NCCNc1nc(-c2ccccc2C)nc2ccccc12` reads 6.31 µM (active); that for `O=C(O)CC[C@@H](C(=O)O)N1C(=O)c2ccccc2C1=O`, “inactive”.
As for `Cc1noc(C)c1-c1nccc(NCc2cccnc2)n1`, the half-maximal activity concentration (AC50) is 0.158 µM (active).
Regarding `Cc1ccccc1C(=O)NNC(=O)c1ccc(F)cc1`, the AC50 entry was “inactive”.
Turning to `COCc1nnc(NC(=O)CCN2C(=O)c3ccccc3C2=O)s1`, the AC50 result is “inactive”.
Take `Cc1ccc2c(c1)N(CC(=O)NC1CCCc3ccccc31)C(=O)CO2` (configuration not stated): the AC50 entry is “inactive”.
On the same count and under the same terms, the result for `Oc1ccccc1-c1nnc(-c2ccc(C(F)(F)F)cc2)o1` reads 5.01 µM (active); that for `CCOC(=O)C1CCCN(C(=O)/C=C/c2cccc([N+](=O)[O-])c2)C1` (configuration not stated), 11.2 µM (active); that for `COc1ccc(NC(=O)CC#N)cc1OC`, 15.8 µM (active).
Take `COC(=O)c1cc(-c2ccccc2)sc1NC(=O)CN1C(=O)c2ccccc2C1=O`: the AC50 was 0.708 µM (active).
Take `CCCCN1C(=O)CC(Sc2ccccc2C(=O)O)C1=O` (configuration not stated): the AC50 result was “inactive”.
Still for that read-out and setting: the result for `COCC(=O)N1CCC2(CCCN(Cc3nccs3)C2)CC1` reads “inactive”; that for `CCOC(=O)c1c(-c2ccc(C)o2)csc1NC(=S)NC(=O)N(C)C`, 1.58 µM (active).
Take `CC(C)C(NS(=O)(=O)c1cccc2nsnc12)C(=O)N1CCc2ccccc2C1` (configuration not stated): the AC50 result was “inactive”.
The same measure, in the same setting: in the case of `CCOC(=O)C1CCCN(c2ncnc3c2cnn3-c2ccc(Cl)cc2)C1` (configuration not stated) it was 8.91 µM (active); in that of `Cc1nnc(NC(=O)CCC(=O)NCc2cccs2)s1`, “inactive”; in that of `CC(=O)N(C[C@@H](O)CO)c1c(I)c(C(=O)NC[C@@H](O)CO)c(I)c(C(=O)NC[C@@H](O)CO)c1I`, “inactive”.
Still for that read-out and setting: in the case of `CCOC(=O)CSc1n[nH]c(NC(=O)c2cccc(C(F)(F)F)c2)n1` it was 3.16 µM (active); in that of `O=C(CSc1nc(-c2ccccc2)cs1)N1CCc2ccccc21`, 2.51 µM (active).
On to `C[C@H](N)CCCC(C)(C)O`, for which the activity, negative = inhibition is -3.97% [at 25.6 µM] (inactive).
For the compound `Cc1noc(C)c1C(=O)N1CCC2(CCCN(Cc3ccccc3)C2)CC1`, the AC50 entry is “inactive”.
As for `CCC[C@@H]1O[C@@H]2C[C@@H]3[C@H]4CCC5=CC(=O)C=C[C@@]5(C)[C@H]4[C@H](O)C[C@@]3(C)[C@@]2(C(=O)CO)O1`, the activity, negative = inhibition was -1.55% [at 25.6 µM] (inactive).
As for `CN1CCC(=C2c3ccccc3CC(=O)c3sccc32)CC1`, the AC50 result was “inactive”.
On to `O=C(O)[C@@H]1[C@@H](C(=O)Nc2ncccn2)[C@@H]2C=C[C@@H]1O2`, for which the activity, negative = inhibition is -13.2% [at 2.29 µM] (inactive).
On to `c1ccc(-n2ncc3c2ncn2cnnc32)cc1`, for which the half-maximal activity concentration (AC50) is 6.31 µM (active).
Still for that read-out and setting: the result for `CN(C)N1C(N)=C(C#N)C(c2cccnc2)C2=C1CC(C)(C)CC2=O` (configuration not stated) reads “inactive”; that for `Cc1nc(SCC(=O)Nc2ccc3c(c2)OCCO3)c2oc3ccccc3c2n1`, 1 µM (active).
For the compound `COc1cc2nc(N3CCN(C(=O)c4ccco4)CC3)nc(N)c2cc1OC`, the AC50 result is “inactive”.
In the case of `O=C(CSc1nnc2c3ccccc3c3ccccc3c2n1)Nc1ccccc1`, the concentration at half-maximal activity (AC50) was 1.12 µM (active).
As to `CC(=O)[C@@H]1CC[C@@H]2[C@@H]3C[C@H](C)C4=CC(=O)CC[C@@]4(C)[C@H]3[C@H](O)C[C@]21C`, the AC50 result was “inactive”.
On to `O=C(Nc1cc(Sc2ccccn2)cc([N+](=O)[O-])c1)c1ccc([N+](=O)[O-])cc1`, for which the AC50 is 3.16 µM (active).
As to `Cc1ccc(CS(=O)(=O)CCC(=O)N2CCOCC2)cc1`, the AC50 entry was “inactive”.
`COc1ccc(-c2nc3c([nH]2)c(=O)n(C)c(=O)n3C)c(OC)c1`: the AC50 is 2 µM (active).
With `COC(=O)Cc1c(C)nc2nc(NCc3ccccc3OC)[nH]n2c1=O`, the AC50 entry is “inactive”.
For `COc1ccc(S(=O)(=O)N2CC3CCCN3c3ccc(C(F)(F)F)cc32)cc1` (configuration not stated), the AC50 was 12.6 µM (active).
Take `COc1ccc(C(=O)Nc2ccc(Cl)cn2)cc1Cl`: the AC50 was 0.631 µM (active).
For the compound `Cc1nn(Cc2ccccc2Cl)c(C)c1NC(=O)CCCn1nc(C)c([N+](=O)[O-])c1C`, the AC50 entry was “inactive”.
Turning to `O=c1c(-c2ccc(F)cc2)nc2cnc(N3CCOCC3)nc2n1C[C@H]1CCCO1`, the concentration at half-maximal activity (AC50) was 1.58 µM (active).
Same read-out and setting: the result for `Cc1cc(C)c(C(N)=O)c(NC(=O)Nc2ccccc2)n1` reads 3.16 µM (active); that for `COc1ccc2[nH]cc(CCNc3ncncc3-c3cccc(NS(C)(=O)=O)c3)c2c1`, 12.6 µM (active); that for `CCOC(=O)c1oc2ccccc2c1NC(=O)c1ccc2c(c1)OCO2`, 1 µM (active).
As to `Cc1cc(C)c(-c2cc([C@H](C)O/N=C\[C@@H](C)[C@H](OCc3ccccc3)C(C)C)on2)c(C)c1`, the activity, negative = inhibition was 5.92% [at 11.4 µM] (inactive).
Consider `CO/N=C\[C@@H](C)[C@H](OCc1ccccc1)C(C)C`, for which the activity, negative = inhibition was -4.31% [at 11.4 µM] (inactive).
For `CC(C)CCNC(=S)NC1CCCC1`, the concentration at half-maximal activity (AC50) was 14.1 µM (active).
The same measure, in the same setting: the result for `CC1CCN(CCc2nc3cc(NC(=O)NC4CCCCC4)ccc3n2C)CC1` reads “inactive”.
On to `CC(C)Cc1ccc([C@H](C)C(=O)O)cc1`, for which the AC50 result was “inactive”.
With `O=C(c1ccc(Cl)c(Cl)c1)c1cc(-c2ccccn2)c(N2CCOCC2)s1`, the half-maximal activity concentration (AC50) was 11.2 µM (active).
`O=P(Cc1cc[n+]([O-])cc1)(c1ccccc1)c1ccccc1`: the AC50 entry is “inactive”.
With `CSc1cc2c(cc1C(F)(F)F)N(C(=O)Nc1cccnc1)CC2`, the half-maximal activity concentration (AC50) was 0.000794 µM (active).
Regarding `CCc1c(O)nc(SCC(=O)NC(C)(C)C)n(-c2ccccc2)c1=O`, the AC50 result was “inactive”.
With `Clc1ccc(-c2nnc(-c3ccc(Br)cc3)c(N3CCSCC3)n2)cc1`, the AC50 was 1.12 µM (active).
On to `CCN(CC)c1ccc(NC(=O)c2cccnc2)c(C)c1`, for which the AC50 entry was “inactive”.
For `Cc1ccc(S(=O)(=O)N[C@H]2COC(=O)C/C=C\[C@@H](C)[C@H](NS(=O)(=O)c3ccc(C)cc3)COC(=O)C/C=C\[C@H]2C)cc1`, the activity, negative = inhibition is -0.94% [at 11.4 µM] (inactive).
The same measure, in the same setting: in the case of `Nc1nc(-c2ccccc2)c(-c2ccccc2)c(-c2nc(N)nc(-c3ccccc3)c2-c2ccccc2)n1` it was -4.5% [at 11.4 µM] (inactive).
`CN(C)CC[C@H](c1ccc(Cl)cc1)c1ccccn1`: the AC50 result is “inactive”.
For `O=C(CCCc1ccccc1)N1CCN(c2ccc([N+](=O)[O-])cc2)CC1`, the AC50 entry is “inactive”.
Turning to `O=[N+]([O-])c1cccnc1NCCNc1ncc(C(F)(F)F)cc1Cl`, the AC50 is 2 µM (active).
As for `CC[C@@H](Nc1ncnc2nc[nH]c12)C(=O)O`, the activity, negative = inhibition is -2.91% [at 11.4 µM] (inactive).
For the compound `CCCNC(=O)CSc1nc(-c2cccs2)cc(C(F)(F)F)n1`, the half-maximal activity concentration (AC50) was 2.51 µM (active).
With `COCC(=O)Nc1c(I)c(C(=O)NC[C@@H](O)CO)c(I)c(C(=O)N(C)C[C@@H](O)CO)c1I`, the AC50 result is “inactive”.
For `COC(=O)N1CCC2(CC1)CN(c1cccc(-c3ccccc3)c1)C2`, the AC50 entry was “inactive”.
On to `Cc1ccc(-n2c(SCc3ccc([N+](=O)[O-])cc3)nc3ccccc3c2=O)cc1`, for which the AC50 entry was “inactive”.
On the same count and under the same terms, in the case of `CCOC(=O)CC(NC(=O)c1cccs1)c1ccc(OCC)cc1` (configuration not stated) it was 12.6 µM (active).

A word on the AC50: it is the concentration at which the activity in the assay is half-maximal.
